HepG2 tox: HepG2 cytotoxicity, counter-screen for TGF-b inhibitors | HepG2 CAGA-GFP viability, ATP luminescence, 18 h | Potency, µM (top dose mostly 46.1 µM), without a hit: top-dose activity change, negative = cytotoxicity, most hits filed as cytotoxic | 410,000 compounds, 0.76% hits; further: potency means the concentration at half of the fitted maximal effect
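CellTiter-Glo luminescence gave cytotoxicity after 18 hours at 37 degrees C. The cells were HepG2 CAGA-GFP in 1% FBS DMEM, stimulated with 500 pg/mL TGF-beta after compound addition. %Activity was normalised to no-cell wells (complete cell-killing) and DMSO (no toxicity), and curves were fitted and classified.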
TGFb SMAD3 inh: TGF-b pathway inhibition | 410,000 compounds, 1.2% hits | HepG2 CAGA-GFP TGF-b/SMAD3 reporter, GFP fluorescence, 18 h; TGF-beta stimulated, 500 pg/mL final | Potency, µM (top dose mostly 46.1 µM), for inactives: at the highest dose activity, negative = inhibition, hits mostly inhibitors; further: potency means the concentration at half of the fitted maximal effect; on the % scale 0 is the no-effect control and ±100 the full control effect; nearly all actives have a fitted effect of over 65% in size
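Per well, imaged GFP fluorescence of HEPG2 CAGA-GFP cells gives the signal; cells get compound, then TGF-beta (500 pg/mL final), 18 h at 37 degrees C; %Activity versus -TGF-beta and +DMSO controls.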
TDP1 block: inhibitors of human tyrosyl-DNA phosphodiesterase TDP1; 350,000 compounds, 0.28% hits; recombinant TDP1, AlphaScreen DNA substrate cleavage; AID 485290; Q9NUW8; Potency, µM (titrated, usually from 130 µM), without a hit: at the top dose activity change, negative = inhibition, most hits filed as inhibitors; further: potency means the concentration at half of the fitted maximal effect; on the % scale 0 is the no-effect control and ±100 the full control effect; nearly all actives have a fitted effect of over 40% in size
Target sequence (Q9NUW8 whole entry, looked up): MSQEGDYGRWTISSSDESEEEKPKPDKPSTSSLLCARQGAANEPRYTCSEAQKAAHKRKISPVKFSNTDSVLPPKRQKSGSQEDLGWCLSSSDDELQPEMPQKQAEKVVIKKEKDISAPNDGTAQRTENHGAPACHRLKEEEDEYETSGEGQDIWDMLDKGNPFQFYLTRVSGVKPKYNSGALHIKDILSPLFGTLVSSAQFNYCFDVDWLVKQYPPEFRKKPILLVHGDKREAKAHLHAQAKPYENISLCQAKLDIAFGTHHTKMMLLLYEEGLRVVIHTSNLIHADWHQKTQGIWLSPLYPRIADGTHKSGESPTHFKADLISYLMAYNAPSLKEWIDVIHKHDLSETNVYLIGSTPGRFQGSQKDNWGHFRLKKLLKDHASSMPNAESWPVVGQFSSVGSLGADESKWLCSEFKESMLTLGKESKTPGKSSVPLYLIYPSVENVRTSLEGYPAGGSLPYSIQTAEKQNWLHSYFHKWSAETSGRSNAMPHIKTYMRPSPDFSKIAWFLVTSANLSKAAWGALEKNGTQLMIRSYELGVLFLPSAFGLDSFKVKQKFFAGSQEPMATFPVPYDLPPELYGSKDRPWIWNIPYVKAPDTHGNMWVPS
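Enzyme-compound mixtures sat 15 min at room temperature, followed by a 5 min reaction with 15 nM final substrate and 10 min with AlphaScreen beads. Recombinant human Tdp1 was used at 1 nM final.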
DT40 TDP1 no CPT: qHTS for Inhibitors of human tyrosyl-DNA phosphodiesterase 1 (TDP1): qHTS in cells in absence of CPT | DT40 Tdp1-/- hTDP1 cells, no CPT, ATP luminescence, 48 h | Potency, µM (titrated, usually from 46.2 µM), for the others: top-dose activity change, negative = growth inhibition, most hits filed as inhibitors | 420,000 compounds, 15% hits | AID 686978, 2013; further: potency means the concentration at half of the fitted maximal effect; on the % scale 0 is the no-effect control and ±100 the full control effect; nearly all actives have a fitted effect of over 55% in size
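Luminescent ATP content (CellTiter-Glo) served as the growth readout. Knockout chicken DT40 cells expressing human TDP1 were exposed to compounds without camptothecin for a minimum 48 hr at 37 °C.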
TDP1 cell CPT: DT40-hTDP1 cell growth loss with CPT; chicken DT40 Tdp1-/-;hTDP1 cells + 20 nM CPT, ATP luminescence, 48 h; Potency, µM (series often up to 46.2 µM), inactives show at the top dose activity change, negative = growth inhibition, usual class: inhibitors; 420,000 compounds, 12% hits; further: potency means the concentration at half of the fitted maximal effect; on the % scale 0 is the no-effect control and ±100 the full control effect; nearly all actives have a fitted effect of over 55% in size
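Cell growth measured by CellTiter-Glo luminescence after a minimum 48 h, 37 C compound exposure with 20 nM CPT in Tdp1-knockout DT40 cells stably expressing hTDP1, seeded 400/well; qHTS titration format.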
IL1B secr inh: inflammasome signaling inhibition, IL-1 beta readout; activity change, % at 57.5 µM; AID 743279; 360,000 compounds, 4.7% hits; THP-1 LPS/ATP IL-1B secretion, AlphaLISA, 16 h; hits give low values; in the data active means activity change below about -50%; inconclusive means mostly about -30% to -49%; further: on the % scale 0 is the no-effect control and ±100 the full control effect
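THP-1 cells pretreated 1 hr with compounds (up to 57.5 uM final), then stimulated with LPS (250 ng/mL final) plus ATP (1.25 mM final); secreted IL-1B measured by AlphaLISA after 16 hr, decreased signal indicating inhibition.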
* = called active by the depositor; [ ] = dose if it differs, or a comment. The list is not random: actives were taken first. Their share in the collection is about 18%. Unless noted, the call rests on the fitted dose curve; in most records, active means well fitted curve in the direction sought with a large enough effect; inconclusive means small, poorly fitted or top-dose-only effect, or another doubt; inactive means no such curve, though single readings can be large; an effect the other way counts as inactive or inconclusive.

Results for O=C(COC(=O)C1C2CC3OC(=O)C1C3C2)Nc1ccc(Br)cc1 (stereo not drawn) ?
HepG2 tox: 10%; TGFb SMAD3 inh: -13%; TDP1 block: 2%[0.0935 µM]; DT40 TDP1 no CPT: -5%; TDP1 cell CPT: -4%; IL1B secr inh: 14

What do the screens show for `CCC1CCc2sc(C(=O)NCC3CCCO3)cc2C1` (stereo not drawn)?
HepG2 tox: -23%; TGFb SMAD3 inh: -4%; TDP1 block: 0%; DT40 TDP1 no CPT: 18µM*; TDP1 cell CPT: inconclusive; IL1B secr inh: -17

Results for CC(C)(C)c1ccc(NC(=O)COC(=O)c2ccccc2OCC(=O)Nc2ccc(Br)cc2)cc1 ?
HepG2 tox: 7%; TGFb SMAD3 inh: 12%; DT40 TDP1 no CPT: inconclusive; TDP1 cell CPT: 16µM*

How did COc1ccc(CCN2C(=O)CN(C3CCCCCC3)C(=O)C2c2ccc(C)cc2)cc1OC (stereo not drawn) do in these assays?
HepG2 tox: -16%; TGFb SMAD3 inh: -4%; TDP1 block: 5%; DT40 TDP1 no CPT: 23µM*; TDP1 cell CPT: inconclusive

How did CC(=O)c1cccc(NC(=O)CCc2nnc3ccc(NCc4ccco4)nn23)c1 do in these assays?
HepG2 tox: -11%; TGFb SMAD3 inh: 4%; TDP1 block: 25µM*; DT40 TDP1 no CPT: -18%; TDP1 cell CPT: inconclusive; IL1B secr inh: 3

How did Cc1cc2c3c(c1)C(C)CC(C)(C)N3C(=O)C2=O (stereo not drawn) do in these assays?
HepG2 tox: -8%; TGFb SMAD3 inh: -4%; TDP1 block: 3%; DT40 TDP1 no CPT: inconclusive; TDP1 cell CPT: 23µM*; IL1B secr inh: -2

How did Cc1c(NC(=O)C(C)OC(=O)c2ccc([N+](=O)[O-])s2)c(=O)n(-c2ccccc2)n1C (stereo not drawn) do in these assays?
HepG2 tox: -45%; TGFb SMAD3 inh: inconclusive; TDP1 block: 6%; DT40 TDP1 no CPT: 16µM*; TDP1 cell CPT: 23µM*; IL1B secr inh: 34

What do the screens show for `O=C(NCCc1ccc(Cl)cc1)c1ccc(Cn2c(=O)c3cccn3c3cccnc32)cc1`?
HepG2 tox: -60%; TGFb SMAD3 inh: 11µM*; TDP1 block: -8%; DT40 TDP1 no CPT: 15µM*; TDP1 cell CPT: inconclusive

What do the screens show for `COc1ccc2c(c1)c(C(=O)CN(C)C)c(C)n2C`?
HepG2 tox: -18%; TGFb SMAD3 inh: 0%; DT40 TDP1 no CPT: -18%; TDP1 cell CPT: 0%

Results for COc1ccccc1C(=O)N[C@@H]1c2ccccc2C2(CCN(C(=O)c3ccnn3C)CC2)[C@H]1OC ?
DT40 TDP1 no CPT: inconclusive; TDP1 cell CPT: -3%[9.04 µM]

Results for Cc1c([N+](=O)[O-])cc(C(=O)Nc2ccc(NC(=O)c3ccco3)cc2)cc1[N+](=O)[O-] ?
HepG2 tox: 8%; TGFb SMAD3 inh: 26%; TDP1 block: 8%; DT40 TDP1 no CPT: -2%; TDP1 cell CPT: 5%; IL1B secr inh: -24

Results for O=[N+]([O-])c1ccc(Cl)c(/C=N/NC(=S)Nc2ccccc2)c1 ?
HepG2 tox: -14%; TGFb SMAD3 inh: -17%; TDP1 block: 8%; DT40 TDP1 no CPT: 10µM*; TDP1 cell CPT: 11µM*; IL1B secr inh: 46

How did CC(=O)c1cccc(NC(=O)N2CCCCCC2)c1 do in these assays?
HepG2 tox: -12%; TGFb SMAD3 inh: -2%; TDP1 block: 2%[56.1 µM]; DT40 TDP1 no CPT: -1%; TDP1 cell CPT: 6%; IL1B secr inh: 8

How did S=C(NCc1ccccn1)Nc1ccc(Cl)c(Cl)c1 do in these assays?
HepG2 tox: -25%; TGFb SMAD3 inh: inconclusive; TDP1 block: 3%; DT40 TDP1 no CPT: inconclusive; TDP1 cell CPT: 16µM*; IL1B secr inh: -63*

How did O=C(C1=C[C@@H](c2ccccc2)C[C@@H](OCc2ccc(CO)cc2)O1)N1CCN(Cc2ccc3c(c2)OCO3)CC1 do in these assays?
HepG2 tox: -8%; TGFb SMAD3 inh: inconclusive; TDP1 block: 6%; DT40 TDP1 no CPT: 21µM*; TDP1 cell CPT: 18µM*; IL1B secr inh: inconclusive

How did COCCCNC(=O)c1c(NC(=O)c2nc(S(C)(=O)=O)ncc2Cl)sc2c1CCCC2 do in these assays?
HepG2 tox: -31%; TGFb SMAD3 inh: inconclusive; TDP1 block: 2%; DT40 TDP1 no CPT: 0.73µM*; TDP1 cell CPT: 1µM*

What do the screens show for `CCOC(=O)N1CCC(Nc2c(N3CCN(c4cccc(C(F)(F)F)c4)CC3)c(=O)c2=O)CC1`?
HepG2 tox: -26%; TGFb SMAD3 inh: -29%; TDP1 block: 3%; DT40 TDP1 no CPT: inconclusive; TDP1 cell CPT: 23µM*; IL1B secr inh: -21

What do the screens show for `C=CCC[C@@H](Cc1ccc(F)cc1)C(=O)OC[C@@H](Cc1c[nH]c2ccccc12)NC(=O)[C@@H](CC=C)CC(=O)N[C@@H](CO)Cc1ccccc1`?
HepG2 tox: -9%; TGFb SMAD3 inh: -29%; TDP1 block: 3%; DT40 TDP1 no CPT: inconclusive; TDP1 cell CPT: 23µM*; IL1B secr inh: -19

How did COc1ccccc1CN(Cc1ccco1)c1cnc(S(C)(=O)=O)nc1C(=O)Nc1cc(C)ccc1C do in these assays?
HepG2 tox: 0%; TGFb SMAD3 inh: -24%; TDP1 block: 6%; DT40 TDP1 no CPT: inconclusive; TDP1 cell CPT: inconclusive

What do the screens show for `CCC(C)CCN1C(Nc2ccccc2)=NC[C@@H]1CC(C)C` (stereo partly drawn)?
HepG2 tox: -50%; TGFb SMAD3 inh: -30%; DT40 TDP1 no CPT: 16µM*; TDP1 cell CPT: 16µM*; IL1B secr inh: -29

How did Cc1cc(NC(=O)CN2C(=O)[C@@H]3[C@H](C2=O)[C@@H]2C[C@H]3C(Br)C2Br)no1 (stereo partly drawn) do in these assays?
HepG2 tox: -19%; TGFb SMAD3 inh: -3%; TDP1 block: 7%; DT40 TDP1 no CPT: -10%; TDP1 cell CPT: -7%; IL1B secr inh: 22

Results for Cn1c(=O)c2c(nc(N3CCN(Cc4ccccc4)CC3)n2CC(=O)c2ccccc2)n(C)c1=O ?
HepG2 tox: -4%; TGFb SMAD3 inh: inconclusive; DT40 TDP1 no CPT: 0%; TDP1 cell CPT: -21%; IL1B secr inh: 12

What do the screens show for `Cc1nn(-c2cc(N3CCCCC3)ccc2N)c(=O)c2ccccc12`?
HepG2 tox: 0%; TGFb SMAD3 inh: -23%; TDP1 block: 9%; DT40 TDP1 no CPT: -11%; TDP1 cell CPT: 5%; IL1B secr inh: -15

Screens as filed in PubChem.
